CF NFkB block = inhibitors of PAF-induced NF-kB signaling, primary screen, cell-based, GFP fluorescence, uHTS | KKLEB NF-kB-GFP reporter, GFP fluorescence overnight | inhibition, % at 5 µM | 360,000 tested, 0.86% active | AID 588850, 2011;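 active means at least 50% inhibition at 5 µM, scaled per plate between neutral and stimulator controls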;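 further: PAF is a Pseudomonas aeruginosa culture filtrate used as stimulus; plate controls were PAF-stimulated DMSO wells for no effect and unstimulated DMSO wells for full effect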
Peg3 prom inh = Peg3 promoter-driven luciferase inhibitors, primary screen, cell-based, HeLa, luciferase luminescence; HeLa PEG-Prom luciferase reporter, overnight; inhibition, % at 20 µM; 360,000 tested, 1.7% active;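 active means inhibition of at least 50% at 20 µM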
HSP90 refold inh = HSP90 inhibitors, primary screen, cell lysate, luminescence. inhibition, % at 5.6 µM. Heat shock protein HSP 90 (rabbit reticulocyte lysate; luciferase refolding). Rabbit reticulocyte lysate, luciferase refolding luminescence, 3 h. 290,000 tested, 0.91% active. AID 1789, 2009;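 active means inhibition above the screen-wide mean plus 3 SD, computed separately per campaign, cut at about 16% in these data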;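 further: 0% = DMSO wells and 100% = 60 µM geldanamycin wells; inhibitors lower the luminescence because luciferase stays unfolded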
LGR2 antag = inhibitors of bursicon-induced LGR2 CRE-luciferase signal, primary screen, cell-based, HEK293, CRE-luciferase reporter, bursicon stimulation. inhibition, % at 9.99 µM. Drosophila bursicon receptor LGR2 (rickets). 380,000 tested, 0.35% active. bursicon-stimulated, 4 h. AID 720647, 2013;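 active means drop in luminescence signal, shown as inhibition above about 50% in the replicate tests, limit read from the data, passing the limit was not always enough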;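 further: agonist challenge used bursicon conditioned medium at about half maximal strength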
Mdm2-MdmX inh = inhibitors of human Mdm2-MdmX association, primary screen, cell-based, luminescence, split luciferase, SaOS-2, uHTS. Protein Mdm4 (Homo sapiens) + E3 ubiquitin-protein ligase Mdm2 (Homo sapiens), …. SaOS-2 split-luciferase Mdm2/MdmX complementation. inhibition, % at 8 µM. 330,000 tested, 3% active;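 active means inhibition of at least 50% at 8 µM in the primary screen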
Target sequence (O15151 whole entry, looked up): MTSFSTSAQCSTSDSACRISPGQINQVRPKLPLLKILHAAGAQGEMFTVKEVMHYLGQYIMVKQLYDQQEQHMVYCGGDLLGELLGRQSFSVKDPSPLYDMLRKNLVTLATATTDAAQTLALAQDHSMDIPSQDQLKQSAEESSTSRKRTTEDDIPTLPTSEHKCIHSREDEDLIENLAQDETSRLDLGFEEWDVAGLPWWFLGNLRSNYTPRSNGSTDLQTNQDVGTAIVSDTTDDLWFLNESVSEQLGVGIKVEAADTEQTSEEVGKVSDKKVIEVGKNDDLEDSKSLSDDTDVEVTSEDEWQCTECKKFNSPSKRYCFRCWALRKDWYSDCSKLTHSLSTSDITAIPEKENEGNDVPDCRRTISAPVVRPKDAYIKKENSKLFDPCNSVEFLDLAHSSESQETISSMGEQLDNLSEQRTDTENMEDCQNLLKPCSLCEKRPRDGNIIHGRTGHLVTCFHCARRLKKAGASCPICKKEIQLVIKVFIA
Target sequence (Q00987 whole entry, looked up): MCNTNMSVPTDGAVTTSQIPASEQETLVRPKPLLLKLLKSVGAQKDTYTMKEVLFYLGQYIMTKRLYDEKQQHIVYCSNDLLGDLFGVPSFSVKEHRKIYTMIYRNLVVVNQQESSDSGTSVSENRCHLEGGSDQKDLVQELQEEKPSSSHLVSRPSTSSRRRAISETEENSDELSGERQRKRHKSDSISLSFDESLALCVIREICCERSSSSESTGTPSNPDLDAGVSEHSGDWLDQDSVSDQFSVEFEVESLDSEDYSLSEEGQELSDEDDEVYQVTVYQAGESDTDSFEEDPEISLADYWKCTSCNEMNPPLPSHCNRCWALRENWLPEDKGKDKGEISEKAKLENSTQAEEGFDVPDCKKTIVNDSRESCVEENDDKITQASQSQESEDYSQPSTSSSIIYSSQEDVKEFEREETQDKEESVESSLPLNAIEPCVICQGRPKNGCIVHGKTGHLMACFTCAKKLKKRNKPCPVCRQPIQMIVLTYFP
KKLEB tox = cytotoxicity in KKLEB CF airway cells, primary screen, cytotoxicity control for CF NF-kB inhibitor project, cell-based, uHTS, fluorescence assay plates; activity change (cytotoxicity), % at 5 µM; AID 602141, 2011; KKLEB CF airway cells viability, ATPlite luminescence, overnight; active compounds read low; cells stimulated with P. aeruginosa culture filtrate; 360,000 tested, 0.36% active;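 active means corrected activity change at or below -50% at 5 µM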
CF NFkB conf = inhibitors of PAF-induced NF-kB signaling, retest, confirmation, cell-based, GFP fluorescence, single concentration; shares compounds with CF NFkB block; KKLEB CF airway cells, overnight; inhibition, % at 5 µM; 1,300 tested, 64% active; AID 602472, 2012; in the data active means inhibition above about 40%;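 further: stimulus PAF is a Pseudomonas aeruginosa filtrate and not platelet activating factor; plate controls were DMSO wells with stimulus for no effect and unstimulated DMSO wells for full effect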
* marks the source's active call; other numbers are inactive results; . = not tested or not shown; ! = a repeat was not active. Most compounds without a hit are left out; they make up all but 3.6% or so of the library.

SMILES	CF NFkB block	Peg3 prom inh	HSP90 refold inh	LGR2 antag	Mdm2-MdmX inh	KKLEB tox	CF NFkB conf
CC(C)[C@H](NC(=O)OC(C)(C)C)c1nnc(S(=O)(=O)Cc2c(F)cccc2Cl)o1	83*	104*	.	38	30	-2	43*
Nc1c(C(=O)Nc2ccccc2)sc2nc3c(c(-c4ccco4)c12)CCCC3	51*	-52	2	-36	-42	-34	34
COc1cccc(-c2nc(-c3ccccc3)no2)c1	-9	-188	-6	.	-234	-2	.
c1ccc(CNc2ncnc3ccccc23)cc1	50*!	7	2	29	37	-12	41*
CC(C)OC(=O)c1cccc(C(=O)Nc2cccc(NC(=O)c3cccc(C(=O)OC(C)C)n3)n2)n1	57*	46	-4	4	43	-4	62*
CCc1ccc(-c2n[nH]nc2C2=CC(=O)C[C@H](c3ccc(F)cc3)C2)cc1	61*	36	.	15	.	1	40
CCSc1nsc(NC(=O)Nc2ccccc2F)n1	-8	-217	-1	-36	-49	-20	.
C=CCNC(=O)/C(C#N)=C/c1ccc(OS(=O)(=O)c2ccc(C)cc2)c(OC)c1	75*	8	1	13	.	-18	-39
O=C(Nc1ccc(Cl)cc1)N[C@@H]1CC[C@@H](CCNC(=O)c2ccccc2F)O[C@@H]1CO	.	.	.	-1	.	.	.
O=C(O)/C=C/c1ccc2ccccc2n1	2	-5	0	.	-8	-11	.
C[C@@H]1CN([C@H](C)CO)C(=O)Cc2cc(NC(=O)CCC(F)(F)F)ccc2O[C@@H]1CN(C)C(=O)Nc1ccc2c(c1)OCO2	.	.	.	10	.	.	.
COc1ccc2nc(NN=C(C)c3ccccn3)cc(C)c2c1	22	-22	.	.	.	-20	.
C=CCn1c(Oc2ccccc2F)nc2c1c(=O)n(C)c(=O)n2C	57*	10	-1	-5	49	-16	64*
O=C1NC[C@H](Cc2ccccc2)N(C[C@H]2CCCN2C[C@H](Cc2ccccc2)N2C[C@H](Cc3ccccc3)N(CC3CCCCCC3)C(=O)C2=O)C1=O	56*	54*	.	31	.	-24	20
CC(C)C[C@H]1CNC(=S)N1C[C@H]1CCCN1C[C@H](Cc1ccccc1)N1C[C@H](Cc2ccc(O)cc2)N(CCc2ccccc2)C1=S	66*	12	.	12	.	-11	31
CCC[n+]1c(C)sc2c3c(ccc21)CCCC3	58*	32	4	.	7	-23	20
Cc1ccc(S(=O)(=O)N[C@H]2C=C[C@H](CC(=O)N3CCC(Cc4ccccc4)CC3)O[C@@H]2CO)cc1	.	.	.	-11	.	.	.
N#C/C(=C/c1ccc(CNC(=O)C(=O)Nc2cc(Cl)cc(Cl)c2)o1)C(=O)NCc1cccnc1	54*	92*	-6	-12	16	-46	45*
CC1C(=O)N(Cc2cn(Cc3ccco3)nn2)CCS(=O)(=O)N1Cc1ccc(-c2ccccc2C(F)(F)F)cc1 (stereo unspecified)	66*	18	.	.	.	-23	52*
CO[C@@H]1CN(C)C(=O)c2ccc(NC(=O)C3CCOCC3)cc2OC[C@@H](C)N(C)C[C@@H]1C	.	.	.	19	.	.	.
CC=Cc1ccc2n(c1=O)C[C@H]1[C@H](CO)[C@@H](C(=O)N3CCOCC3)N(CC3CC3)[C@@H]21 (mixture of isomers)	.	.	.	-10	.	.	.
